# A selection: hits, their analogues and other compounds. The true share with any hit is near 3.9%.
# SKKanGAS inh: blocks kanamycin growth of S. pyogenes SKKanGAS strain; 300,000 tested, 1.3% active; BacTiter-Glo, 6 h; inhibition, % at 7.5 µM;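 active means mean replicate score, as percent of positive control median, at least 50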;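 further: strain carries kanamycin resistance gene driven by streptokinase promoter and grows in 40 µg/ml kanamycin; loss of luminescence reflects streptokinase promoter inhibition or plain growth inhibition; 0% = median of DMSO wells and 100% = positive control at its reference dose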
# PHOSPHO1 block: inhibitors of human PHOSPHO1 phosphatase | Q8TCT1 | recombinant PHOSPHO1, absorbance phosphatase assay | inhibition, % at 13.3 µM | 290,000 tested, 1.1% active | AID 1565; in the data active means inhibition above about 60%
# WT yeast gro inh: growth inhibition of WT yeast, mitochondrial fusion screen; mitochondrial fusion phenotypic screen, WT strain; inhibition, % at 10 µM; 190,000 tested, 2.1% active; in the data active means inhibition above about 58%; tested in S. cerevisiae
# Rtt109 Vps75: inhibitors of Candida albicans Rtt109/Vps75 histone acetyltransferase; purified Rtt109/Vps75, ThioGlo CoA-SH fluorescence, 4 h; inhibition, % at 34.9 µM; 330,000 tested, 0.16% active; Q5AAJ8;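 active means inhibition of at least 50% in every replicate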
# Target sequence (Q5AAJ8 whole entry, looked up): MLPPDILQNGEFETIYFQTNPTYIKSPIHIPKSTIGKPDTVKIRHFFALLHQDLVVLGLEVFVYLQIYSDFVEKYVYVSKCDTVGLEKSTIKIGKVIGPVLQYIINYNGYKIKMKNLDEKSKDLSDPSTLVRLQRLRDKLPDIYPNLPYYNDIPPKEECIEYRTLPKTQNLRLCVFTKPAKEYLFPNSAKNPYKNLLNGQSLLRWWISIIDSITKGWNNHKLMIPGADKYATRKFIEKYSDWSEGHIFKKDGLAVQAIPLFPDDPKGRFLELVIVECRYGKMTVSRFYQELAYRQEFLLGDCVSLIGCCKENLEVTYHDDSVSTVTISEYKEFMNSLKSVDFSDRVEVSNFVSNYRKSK
# TPT1 inh: inhibitors of Candida albicans tRNA 2'-phosphotransferase TPT1; recombinant caTPT1, FP RNA substrate dephosphorylation; inhibition, % at 5 µM; 300,000 tested, 0.81% active;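 active means inhibition above the mean of all tested compounds plus 3 SD, set per screening campaign, cut at about 24% in these data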;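 further: plate controls were DMSO alone for no effect and ferristatin control at 100 nM for full effect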
# Platelet DG rel: modulates dense granule release in human platelets. inhibition, %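 (compounds screened at 7.5 µM in platelet-rich plasma)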. 300,000 tested, 0.22% active. AID 1663. human platelet-rich plasma, SFLLRN dense granule ATP release, luminescence;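 active means mean replicate score, as percent of positive control, at or above 50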
# * = called active by the depositor; i = inactive; u = inconclusive; x = not tested or not shown.
SMILES,SKKanGAS inh,PHOSPHO1 block,WT yeast gro inh,Rtt109 Vps75,TPT1 inh,Platelet DG rel
CCOC(=O)C(CC)(CC)C(=O)/C=C/c1ccc(Br)cc1,1,27,61*,1,0,-30
CN(C)C(=O)CSc1nnc(CCCCCNC(=O)OC(C)(C)C)o1,-1,2,65*,x,2,-6
Cc1cccc(NS(=O)(=O)c2ccc(C(=O)NCC3CCCO3)cc2)c1C (stereo not drawn),-4,61*,x,6,-1,47
O=C1c2ccccc2OC2(C=Cc3ccccc3O2)N1Cc1ccccc1 (stereo not drawn),40,17,69*,2,3,19
CCc1ccc(/C=C2\SC(=S)N(CCCC(=O)Nc3ccccc3C(=O)O)C2=O)cc1,66*,33,x,2,-1,1
COc1ccccc1NC(=S)NCCSc1ccc(Cl)cc1,7,6,78*,-6,-1,14
COc1ccc(S(=O)(=O)N(C)CC(=O)NCc2ccco2)cc1OC,0,19,x,14,1,3
O=C(Oc1cccc2c(O)cccc12)c1ccccc1,u,1,60*,-5,-4,10
O=S(=O)(c1ccc2[nH]c3c(c2c1)CCCC3)N1CCCCC1,2,21,x,15,0,11
O=C(Oc1cccnc1)c1ccc(Cl)c(Cl)c1,-9,15,96*,x,-3,5
O=c1[nH]c(-c2ccccn2)nc2sc(-c3ccccc3)cc12,96*,-5,76*,-27,x,1
Cc1ccc(NC(/C=C/N(C)C)=C/C(=O)C(F)(F)F)c(C)c1,6,51,80*,-6,3,-2
O=C1CC(c2cccc(Br)c2)c2cc3c(cc2N1)CCC3 (stereo not drawn),3,43,87*,-4,3,-3
COc1cc(C)c(/C=C(\C#N)C(=O)Nc2ccc(C)cc2)cc1C(C)C,3,12,2,9,-3,2
CCN(C(=O)COC(=O)c1ncc(Cl)c(Cl)c1Cl)c1c(N)n(Cc2ccccc2)c(=O)[nH]c1=O,x,x,x,4,x,x
c1ccc2c(c1)CC/C2=N/Nc1nc2ccccc2[nH]1,38,-21,77*,-4,1,15
Cc1ccc2c(C)c(C(=O)Nc3ccc(S(=O)(=O)Nc4onc(C)c4C)cc3)oc2c1,65*,36,x,17,1,7
CC(C)n1cc(C(=O)c2ccccc2O)cc(C#N)c1=O,0,-33,-14,10,-3,4
Cc1cc(Br)ccc1NC(=O)CNC(=O)CN1C(=O)NC2(CCCCCC2)C1=O,-6,-14,-6,-12,-2,8
Cc1nnc(NC(=O)c2ccc(S(=O)(=O)N3CCCCCC3)cc2)o1,-13,63*,30,-7,1,-17
CC(Sc1nnc(-c2cccnc2)n1N)C(=O)NCCC1=CCCCC1 (stereo not drawn),x,x,x,8,x,x
S=C(Nc1ccc(Cl)cc1)Nc1cccc2cnccc12,3,17,62*,4,1,13
Cc1[nH]n(-c2ncc(-c3ccccc3)s2)c(=O)c1C(c1ccc(Br)cc1)C(C#N)C#N (stereo not drawn),86*,-7,-4,x,-2,-10
Cc1ccc(-c2cc(C(=O)Nc3ccc(S(=O)(=O)Nc4cc(C)on4)cc3)c3ccccc3n2)c(C)c1,54*,6,-14,17,0,0
COc1ccc(/C=C(\C#N)C(=O)N2COCC2(C)C)cc1,-4,x,x,x,3,10
SMILES,SKKanGAS inh,PHOSPHO1 block,WT yeast gro inh,Rtt109 Vps75,TPT1 inh,Platelet DG rel
Cc1cccc(N=C2NN=C(c3c(C)[nH]c4ccccc34)CS2)c1,98*,7,6,-8,2,-12
CCCCCCCC1c2c(c(C)c(C)oc2=O)Oc2c(C)c(C)oc(=O)c21,x,x,x,-21,x,x
CCCCNC(=O)c1cn(CC(C)C)c(=O)c2c1c1ccccc1n2C,54*,33,x,7,1,-4
Cc1nn(-c2ccccc2)c(Cl)c1/C=N/NS(=O)(=O)c1ccc(Br)cc1,1,19,58*,1,1,-4
CCOC(=O)NC(C(Cl)(Cl)Cl)S(=O)(=O)c1ccccc1 (stereo not drawn),-1,20,x,-4,-2,4
Cc1cccc(-c2nc3cc(NC(=O)C4CCCO4)ccc3o2)c1 (stereo not drawn),20,12,39,5,-3,59*

# Assay outcomes deposited in PubChem by several laboratories.
